Source: PubChem BioAssay
Sampled rows, rich in hits. Any-hit rate of the full collection: about 6.6%.
Gli-Sufu antag: blocks Gli-Sufu signaling in a luciferase reporter; Sufu-KO-LIGHT fibroblasts, Gli luciferase reporter luminescence; inhibition, % at 5 µM; hit rate 0.74% among 340,000; AID 588413;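 active = inhibition above about 55%, limit read from the data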
MPTP block: permeability transition pore inhibition; isolated mouse mitochondria, Ca2+ swelling absorbance, 30 min; inhibition, % at 10 µM; hit rate 1.4% among 360,000; AID 602449;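 active = inhibition of 50% or more, scaled per plate between neutral and stimulator controls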
Mdm2 MdmX PPI: inhibitors of human Mdm2/MdmX interaction; SaOS-2 split-luciferase Mdm2/MdmX complementation, luminescence; AID 485346; O15151+Q00987; inhibition, % at 8 µM; hit rate 3% among 330,000;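 active = inhibition of at least 50% at 8 µM in the primary screen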
Target sequence (O15151 whole entry, looked up): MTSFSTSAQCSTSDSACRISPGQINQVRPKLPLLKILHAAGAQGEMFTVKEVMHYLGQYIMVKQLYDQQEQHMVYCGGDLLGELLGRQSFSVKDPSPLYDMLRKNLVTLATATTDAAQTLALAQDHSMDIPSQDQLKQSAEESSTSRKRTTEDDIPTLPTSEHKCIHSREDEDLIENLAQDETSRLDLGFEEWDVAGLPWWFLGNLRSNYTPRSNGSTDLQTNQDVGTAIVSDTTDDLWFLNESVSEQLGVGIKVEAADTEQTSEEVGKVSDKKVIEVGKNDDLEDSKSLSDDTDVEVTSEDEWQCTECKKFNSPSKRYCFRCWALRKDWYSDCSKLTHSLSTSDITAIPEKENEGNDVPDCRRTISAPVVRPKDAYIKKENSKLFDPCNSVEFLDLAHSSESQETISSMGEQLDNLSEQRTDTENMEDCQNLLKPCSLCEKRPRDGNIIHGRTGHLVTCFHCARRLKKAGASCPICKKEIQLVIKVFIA
Target sequence (Q00987 whole entry, looked up): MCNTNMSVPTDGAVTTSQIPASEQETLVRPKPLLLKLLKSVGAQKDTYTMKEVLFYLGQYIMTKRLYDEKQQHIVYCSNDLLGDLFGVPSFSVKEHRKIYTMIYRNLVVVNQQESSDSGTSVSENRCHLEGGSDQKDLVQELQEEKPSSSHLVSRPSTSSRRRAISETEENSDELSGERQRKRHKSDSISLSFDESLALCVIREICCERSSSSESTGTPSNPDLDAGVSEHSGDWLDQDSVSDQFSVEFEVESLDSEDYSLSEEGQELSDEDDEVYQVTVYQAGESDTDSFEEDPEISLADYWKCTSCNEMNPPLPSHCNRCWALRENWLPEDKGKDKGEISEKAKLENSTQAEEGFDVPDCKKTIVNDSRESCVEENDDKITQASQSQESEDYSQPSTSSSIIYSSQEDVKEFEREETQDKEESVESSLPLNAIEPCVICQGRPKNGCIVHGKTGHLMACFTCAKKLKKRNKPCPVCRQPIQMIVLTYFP
Beta cell apopt: beta cell apoptosis inhibition; protection from apoptosis, % (no concentration beside the values); AID 435005; hit rate 0.8% among 300,000; INS-1E cytokine-induced death, ATP luminescence, 48 h; percent of positive-control rescue, neutral wells zero;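 active = Every replicate reaches about 75%, or at least half do and their mean reaches it too, limit read from the data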;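 note: higher means more ATP so stronger rescue from cytokine killing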
NR3A LBD binder: modulates the human NR3A ligand-binding domain | NR3A LBD differential scanning fluorimetry, Tm shift; 0% = protein alone, 100% = glycine-bound protein | hit rate 2.5% among 340,000 | Tm shift relative to glycine control, % at 25 µM;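 active = melting temperature shift of at least 10% of the positive control shift, at one fixed dose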
CSC inhib: cancer stem cell inhibition; cancer stem cell-like cells viability, luminescence; inhibition, % at 7.5 µM; hit rate 1.1% among 300,000; in the data active = inhibition above about 75%; tested in HMLE shEcad cells
MPTP counter: membrane potential counter-screen of mitochondrial pore inhibitors. hit rate 78% among 5,000. inhibition, % at 10 µM. isolated mitochondria, Rhodamine 123 fluorescence. shares compounds with MPTP block; in the data active = inhibition above about 22%
MPTP swell DR: dose response confirmation of mitochondrial permeability transition pore inhibitors. shares compounds with MPTP block. isolated mitochondria swelling, absorbance. IC50, µM. hit rate 58% among 780. AID 651561; in the data active = IC50 below about 20 µM
MPTP counter DR: MPTP inhibitor counter-screen activity, dose response; shares compounds with MPTP block; isolated mitochondria counterscreen, fluorescence read-out; IC50, µM; hit rate 49% among 780; in the data active = IC50 below about 80 µM
Large screens that a line does not name were inactive (follow-up assays come after a bar, where shown).

COc1ccc(CN(C(=O)CN2C(=O)c3ccccc3S2(=O)=O)C(C(=O)NCC2CCCO2)c2ccco2)cc1 (stereo not drawn)	none
O=C(Nc1ccccc1)Nc1nnc(SCc2ccc(Cl)cc2)s1	MPTP block 85.5, NR3A LBD binder 34.6 | MPTP counter 33.5
CCSc1nnc(NC(=O)Nc2cccc(C)c2)s1	MPTP block 82.4 | MPTP counter 83.7
Cc1ccc(OCCCCn2cnc3ccccc32)c(C)c1	MPTP block 92.6 | MPTP counter 93.4
O=S(=O)(NCCNc1ncc(C(F)(F)F)cc1Cl)C(F)(F)F	MPTP block 81 | MPTP counter 94
Cc1cccc(NC(=O)CSc2cc(C)c(C#N)c3nc4ccccc4n23)c1	MPTP block 85, NR3A LBD binder 13 | MPTP counter 58
C=CCOC(=O)C1=C(C)NC(SCC(=O)Nc2ccccc2)=C(C#N)C1c1ccco1 (stereo not drawn)	MPTP block 64 | MPTP counter 68
Cc1nn(-c2nc3ccccc3s2)c(N)c1-c1ccccc1	none
CC(Oc1ccc(Cl)cc1Cl)C(=O)NNC(=O)c1cccnc1 (stereo not drawn)	none
O=C(NNC(=S)Nc1ccc(Cl)c(Cl)c1)c1cccc([N+](=O)[O-])c1	MPTP block 70, NR3A LBD binder 22 | MPTP counter 52
Cc1ccc(C#N)c(SCc2ccccc2F)n1	none
Cc1ccc(NC(=O)c2ccc(S(=O)(=O)N3CCOCC3)cc2)cc1	none
CC(=NNC(=S)N1CCCC1)c1ccccn1	none (no result: Gli-Sufu antag, Mdm2 MdmX PPI, Beta cell apopt, NR3A LBD binder, CSC inhib)
CC1=C(C(=O)N2CCCCCC2)CC(CC(=O)NC2CCCCC2)C(=O)N1CCC1=CCCCC1 (stereo not drawn)	none (no result: Gli-Sufu antag, Mdm2 MdmX PPI, Beta cell apopt, NR3A LBD binder, CSC inhib)
N#Cc1ccc(NC(=O)Nc2cccc(C#N)c2)cc1	MPTP block 72, NR3A LBD binder 26 (no result: Mdm2 MdmX PPI) | MPTP counter 100
CCOC(=O)c1sc(NC(=O)CSc2n[nH]c(-c3ccc(Cl)cc3Cl)n2)c(C#N)c1C	MPTP block 83, NR3A LBD binder 33 | MPTP counter 83
S=C(NCCC(c1ccccc1)c1ccccc1)Nc1cccc(Cl)c1	MPTP block 97.5, NR3A LBD binder 15.8, CSC inhib 122.5 | MPTP counter 87.3
Cc1onc(-c2ccccc2)c1C(=O)OCC(=O)N(C)c1c(N)n(Cc2ccccc2)c(=O)[nH]c1=O	none
Cc1cc(C)nc(SCC(=O)N/N=C\C(Br)=C\c2ccccc2)n1	MPTP block 70.6 (no result: CSC inhib) | MPTP counter 65.8
O=C1Nc2ccccc2N(O)N1c1ccc(S(=O)(=O)N2CCCCCC2)cc1	none
O=C(NN=C1CCCCCC1)c1ccncc1	none
Fc1ccc(CNC(=S)Nc2ccc(Cl)cc2)cc1	MPTP block 65.2 | MPTP counter 95.4
Oc1c(Br)cc(Br)cc1CNc1ccc(F)cc1	MPTP block 78, NR3A LBD binder 11 | MPTP counter 81
COc1ccc(OC)c(NC(=O)c2ccc(-c3csc(C)n3)cc2)c1	none (no result: Beta cell apopt)
CCN1CCN(c2nc(N)c([N+](=O)[O-])c(Nc3cccc(C)c3)n2)CC1	none
Cc1c(C)n(Cc2ccc(Cl)cc2)c2ccc(C(=O)NCCN3CCOCC3)cc12	none
CC1CCCC(C)N1CCOc1cc(N)ccc1C#N (stereo not drawn)	none (no result: Mdm2 MdmX PPI, Beta cell apopt, CSC inhib)
COc1cccc(NC(=O)Cn2c3ccc(OC)cc3c3nc4n(c(=O)c32)CCS4)c1	none
COc1ccc(-c2cc(C(=O)OCC(=O)N(C)C3CCS(=O)(=O)C3)c3ccccc3n2)cc1OC (stereo not drawn)	none (no result: CSC inhib)
O=C(N/N=C/C=C/c1cccc([N+](=O)[O-])c1)C(O)c1ccccc1 (stereo not drawn)	none
CCc1ccc(-c2cc(C)no2)cc1S(=O)(=O)NCc1ccccc1OC	none
COc1ccc(SC[C@H](C)CN2CC[C@H](NC(=O)OCc3ccccc3)CCC2=O)cc1	none
Cc1cc(Cn2nc(-c3ccccc3)cc2C(=O)NCc2cccc(C(F)(F)F)c2)on1	MPTP block 63 | MPTP counter 98
CCN(C(=O)COC(=O)c1nn(-c2ccccc2)c(=O)c2ccccc12)C1CCS(=O)(=O)C1 (stereo not drawn)	none
CC(C)(C)NC(=O)CSc1nc2ccc(NC(=O)CSc3nnc(N)s3)cc2s1	MPTP block 66.9 | MPTP counter 25.0
O=c1oc2cc(O)ccc2cc1-c1nc2c(s1)CCc1ccccc1-2	MPTP block 89, NR3A LBD binder 565, CSC inhib 83 (no result: Mdm2 MdmX PPI) | MPTP counter 84
Cc1cc(C(=O)OCC(=O)NCc2cccs2)c2ccccc2n1	none
Cc1ccc2nc(C3CCCN(C(=S)Nc4ccccc4C)C3)[nH]c2c1 (stereo not drawn)	none
O=C(Nc1ccc2[nH]ccc2c1)c1ccccc1	none
CCN(CC(=O)NC1CCCC1)S(=O)(=O)c1ccc(C)cc1	none
CCN1CCN(C(=O)/C=C/c2cccc(Cl)c2)CC1	none
O=S(=O)(Nc1ccc(F)cc1)c1ccc(NS(=O)(=O)c2cccs2)cc1	none
Cc1cccc(CCN2C(N(C)C)=NC[C@@H]2Cc2ccccc2)c1	none
COc1ccc2nc(N3C(=O)/C(=C/c4ccc(Cl)cc4)NC3=S)sc2c1	MPTP block 95 (no result: Mdm2 MdmX PPI, Beta cell apopt, CSC inhib) | MPTP counter inactive
COCCNc1nc(NCC2CCCCC2)c2sc(-c3ccccc3)cc2n1	MPTP block 69.7 (no result: Gli-Sufu antag, Mdm2 MdmX PPI, Beta cell apopt, NR3A LBD binder, CSC inhib) | MPTP counter 93.0
N#C/C(=C\c1ccc(Sc2ccc(Cl)cc2)o1)c1nc2ccccc2[nH]1	MPTP block 106, NR3A LBD binder 15 (no result: Mdm2 MdmX PPI) | MPTP counter 69
CCc1ccc(-c2nc(CSCC(=O)N3CCN(c4ccccn4)CC3)c(C)o2)cc1	MPTP block 80 | MPTP counter 58
O=C1NC(=Nc2ccc(Cl)cc2)/C(=C/c2ccco2)S1	MPTP block 79 | MPTP counter 56
O=C(Nc1cccc(C(=O)O)c1)/C(=C\c1ccccc1Cl)NC(=O)c1ccco1	none
COc1ccc(-c2coc3c(C(=O)NCc4ccc(OC)c(OC)c4)cccc23)c(C)c1	MPTP block 98 (no result: Gli-Sufu antag, Mdm2 MdmX PPI, Beta cell apopt, NR3A LBD binder, CSC inhib) | MPTP counter 102
C=CCN(C(=O)c1cccc(S(=O)(=O)N2CCN(C)CC2)c1)c1nc(-c2ccccc2)cs1	MPTP block 72.9 | MPTP counter inactive | MPTP swell DR inactive | MPTP counter DR 76.1
O=C(NNC(=S)Nc1ccc(Cl)cc1Cl)c1ccncc1	MPTP block 63 | MPTP counter inactive | MPTP swell DR inactive | MPTP counter DR 42
CCOC(=O)c1sc(NC(=O)Nc2ccccc2)cc1C	MPTP block 94, NR3A LBD binder 43 | MPTP counter 70
O=C(c1ccc(-c2ccccc2)c(F)c1)C1CCCN(C(=O)c2cncs2)C1 (stereo not drawn)	MPTP block 52 | MPTP counter 52
c1ccc2c(c1)oc1c(N3CCN(Cc4ccc5c(c4)OCO5)CC3)ncnc12	MPTP block 86 (no result: Mdm2 MdmX PPI, Beta cell apopt, CSC inhib) | MPTP counter 77
